# An excerpt weighted towards active compounds, which were near 1.6% of everything screened.
# VCAM1 TNFa inh = reduces TNF alpha induced VCAM1 expression in HUVEC; AID 802; HUVEC TNFa-induced VCAM-1 immunofluorescence, high-content imaging; 95,000 tested, 0.48% active; inhibition, % at 2 µM;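 active means inhibition above the batch mean plus 3 SD, with images confirmed as a hit by eye, cut at about 37% in these data; inconclusive means inhibition above that limit but hit not confirmed in images; inactive means inhibition not above that limit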;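 further: 0% = TNF-stimulated DMSO wells and 100% = unstimulated control wells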
# HUVEC tox IL1B = HUVEC cytotoxicity counter-screen, IL-1B stimulated; HUVEC cell count loss, Hoechst imaging; cell count reduction, % at 2 µM; 94,000 tested, 0.41% active; AID 845;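 active means cell count reduction more than 3 SD above the screen-wide mean, cut at about 70% in these data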;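 further: normalized per plate to untreated control cells as the no-loss baseline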
# NFkB transloc pot = enhances IL-1B driven NFkB nuclear translocation | HUVEC IL-1B NFkB p65 nuclear translocation imaging | activation, % at 2 µM | 94,000 tested, 0.3% active;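 active means activation above 40%, about the mean plus 3 SD, also judged a hit on visual image review; inconclusive means activation above 40% but not a hit on visual review; inactive means activation not above 40% and no visual hit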;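 further: percent activation is computed from the nuclear over cytoplasmic p65 intensity ratio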
# E-sel TNF inh = blocks E-selectin expression induced by TNF alpha; AID 1246; 120,000 tested, 0.71% active; HUVEC TNFa-induced E-selectin immunofluorescence, high content; inhibition, % at 2 µM;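 active means inhibition above the batch mean plus 3 SD, and confirmed as a hit on visual image review, cut at about 43% in these data; inconclusive means passes the inhibition cutoff but fails visual image review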;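 further: 0% = TNF-stimulated DMSO wells and 100% = unstimulated control wells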
# IL1B NFkB inh = blocks IL-1B driven NFkB nuclear translocation in HUVEC cells; AID 796; inhibition, % at 2 µM; 94,000 tested, 0.43% active; HUVEC IL-1B NFkB p65 nuclear translocation imaging;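 active means inhibition above about 30% together with a positive call from visual inspection of the well image, limit read from the data; inconclusive means inhibition above a set limit but visual check negative; inactive means inhibition not above a set limit, visual check negative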;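 further: nuclear over cytoplasmic p65 intensity ratio measured by imaging; 0% = IL-1B stimulated DMSO wells and 100% = unstimulated DMSO wells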
# HUVEC tox TNFa = HUVEC cytotoxicity counter-screen, TNF alpha stimulated | HUVEC TNFalpha-stimulated, Hoechst cell count, imaging | cell count reduction, % at 2 µM | 93,000 tested, 0.17% active | AID 848;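 active means cell count reduction exceeding the screen mean by over 5 SD, scaled to untreated wells per plate, cut at about 78% in these data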;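 further: cells counted after 24 h of TNF alpha exposure following the 1 h pretreatment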
# An asterisk follows results filed as active; ? = inconclusive; . = no result given.
SMILES,VCAM1 TNFa inh,HUVEC tox IL1B,NFkB transloc pot,E-sel TNF inh,IL1B NFkB inh,HUVEC tox TNFa
CC(NC(=O)COc1cccc(Br)c1)C(=O)O (centres undefined),-13,2,-4,77*,4,-2
Cc1nn(-c2ncc(C(F)(F)F)cc2Cl)c(=O)n1-c1ccccc1Cl,17,19,-31,4,31*,13
O=C1CC(C(=O)Nc2ccccc2)C2(CCCC2)O1 (centres undefined),16,4,25,-7,-24,-2
O=C(OCn1nnc2ccccc2c1=O)c1cn(-c2ccccc2)nc1-c1cccnc1,-1,-7,98*,19,-98,-24
COc1ccc2c(c1)CCc1c(C(=O)N3CCOCC3)noc1-2,-8,-18,3,38,-3,-22
Cc1ccn2c(NC(=O)c3ccco3)c(-c3ccccc3)nc2c1,97*,-9,6,-12,-6,-13
Cc1c(N=NC2=C(O)CC(C)(C)CC2=O)c(=O)n(-c2ccccc2)n1C,.,.,.,6,.,.
CCCN1C(=O)CC(C(=O)OC)=C1C,11,-53,3,5,-3,-14
CCOc1ccc(NCc2nc3ccccc3n2CCOc2ccccc2)cc1,.,.,.,92*,.,.
CCCN(CCC)CCCNC(=S)Nc1ccc2nc3n(c(=O)c2c1)CCCCC3,.,.,.,-27,.,.
COC(=O)c1cc(=O)nc2sccn12,1,-33,42*,-5,-42,-26
Cc1cccc(NC(=O)CCSc2nc(C)cc(C)n2)c1,0,-64,8,76*,-8,5
C=CCn1nnc2sc3c(c2c1=O)CCC(C)C3 (centres undefined),6,-47,-48,10,48*,-10
CCCCC(=O)NC(c1ccc([N+](=O)[O-])cc1)c1c(O)ccc2ccccc12 (centres undefined),.,.,.,-1,.,.
C/C(=N\NC(=O)c1cccc(C)c1)c1ccc(N2CCOCC2)cc1,-9,0,16,100*,-16,2
COC(=O)c1c(NC(=O)C2COc3ccccc3O2)sc2c1CCN(Cc1ccccc1)C2 (centres undefined),.,.,.,63*,.,.
Cc1ccc(/C=c2\sc3n(c2=O)CN(c2cccc(Br)c2)CN=3)o1,-6,-5,8,62*,-8,-15
Cc1ccc(-c2nnc(N3CCN(C(=O)CN4C(=O)c5ccccc5C4=O)CC3)c3ccccc23)cc1,3,-63,16,100*,-16,-3
CCOC(=O)c1ccc(-n2ccnc2)c(NC(=O)c2ccc(Cl)cc2)c1,.,.,.,62*,.,.
COc1cc(CC(CC(=O)O)CC(C)OCc2ccccc2)cc(OC)c1 (centres undefined),.,.,.,-22,.,.
Cc1cc(Cl)ccc1NC(=O)Nc1c(C)n(-c2ccccc2)c(=O)n1C,2,7,2,51,-2,-2
CCOc1ccccc1-n1c(SCC(=O)Nc2ccc(CC)cc2)nc2n[nH]c(C)c2c1=N,16,-6,38,-24,-38,-42
O=C(NCCCO)c1nc2ccccc2s1,14,10,42*,-10,-42,-8
CCNc1nc(NCC)n2c(SCc3nc4ccccc4c(=O)[nH]3)nnc2n1,18,6,-4,-30,4,-12
Clc1ccccc1OCc1nc(-c2ccncc2)no1,.,-30,15,22,-15,.
SMILES,VCAM1 TNFa inh,HUVEC tox IL1B,NFkB transloc pot,E-sel TNF inh,IL1B NFkB inh,HUVEC tox TNFa
Cc1noc(-c2ccccc2OC(=O)c2ccccc2)n1,6,1,53*,8,-53,-34
Cc1ccc(C(=O)N(C)CC(=O)Nc2ccc(F)c(F)c2F)o1,.,.,.,10,.,.
Cc1cccc(OCC(=O)Nc2cc(C)ccc2O)c1,58*,0,1,-16,-1,-4
CCCn1c(SCC(=O)N2c3ccccc3Sc3ccccc32)nc2c1c(=O)n(C)c(=O)n2C,1,4,16,65*,-16,-6
c1ccc(-n2c(-c3ccncc3)nnc2-c2ccco2)cc1,-3,-16,-5,-10,5,-38
Cc1ccc(SCCC(=O)Nc2ccccc2Br)cc1,.,.,.,2,.,.
Cc1cc(NC(=O)CN2C(=O)NC3(CCC(C)CC3)C2=O)no1 (centres undefined),.,.,.,13,.,.
C=CCn1c(Br)nc2c1c(=O)n(C)c(=O)n2C,-18,21,49*,13,-49,-22
CCN1C(=O)/C(=C/N(C(C)=O)c2ccccc2)N(c2ccccc2)C1=S,10,-29,-43,7,43*,-16
CCCCNC(=S)N/N=C/c1ccc(OCC(=O)Nc2c(C)cc(C)cc2C)c(OC)c1,.,.,.,-7,.,.
O=c1/c(=C/c2ccco2)sc2n1CN(c1cccc(Br)c1)CN=2,11,14,-9,-2,9,1
CCCCCC(=O)N/N=C/c1ccc([N+](=O)[O-])o1,.,93*,25,-33,-25,.
COc1ccc(CCNC(=O)c2ccc(-c3ccc([N+](=O)[O-])cc3)o2)cc1OC,.,.,.,-55,.,.
COCCn1nnnc1C(C(C)C)N1CCN(C(=O)c2ccco2)CC1 (centres undefined),-10,88*,-29,10,29,3
Clc1ccc(-n2ncc3c(NCc4ccc5c(c4)OCO5)ncnc32)cc1,80*,-14,8,-21,-8,28
COC(=O)c1[nH]c2cc(OC)ccc2c1NC(=O)CN1CCC(C(N)=O)CC1,.,.,.,-23,.,.
CCC(SCC(=O)OC)C(=O)Nc1nnc(C(C)C)s1 (centres undefined),3,-15,12,67*,-12,-28
O=C(O)c1sc2cc(C(F)(F)F)cnc2c1-c1ccccc1,9,-2,1,14,-1,-9
CCc1nc2ccccc2n1Cc1ccc(OC)c(OC)c1,14,-17,22,7,-22,12
COc1ccc(CCNC(=O)CSc2nnc(C(C)N(C)C)n2Cc2ccccc2)cc1OC (centres undefined),.,.,.,-36,.,.
CCCCNC(=O)CCn1nc(-c2ccccc2)ccc1=O,15,-4,53*,-21,-53,-15
CC(=O)Nc1ccc(S(=O)(=O)NCCc2ccc(S(N)(=O)=O)cc2)cc1,-20,-14,-30,-6,30*,-23
CCn1c(SCC(=O)N2CCc3ccccc32)nnc1-c1ccco1,22,-18,10,.,-10,34
O=C(c1cc2ccccc2oc1=O)N(Cc1cccs1)Cc1ccccc1Cl,10,94*,3,-11,-3,-4
COc1ccc(N2CCN(CCCn3c(=S)[nH]c4ncccc4c3=O)CC2)cc1,4,-2,10,-2,-10,-3
COc1ccccc1CNC(=O)c1c(-c2ccccc2)nn(-c2ccccc2)c1C,0,0,6,-10,-6,-38
CCCC(=O)C1=C(O)C(C(=O)OC)C(C)(C)CC1=Nc1ccc(N)cc1 (centres undefined),16,.,.,59*,.,-30
O=C(c1cccs1)N1CCN(S(=O)(=O)N2CCCCC2)CC1,21,92*,-7,3,7,-1
CCCC(=O)C1=C(O)C(C(=O)OC)C(C)(C)CC1=Nc1ccc(OC)cc1 (centres undefined),.,.,.,-15,.,.

# Compound activity: PubChem, Columbia University Molecular Screening Center
